Test results reported in PubChem BioAssay (NCI).
Compounds without any hit were thinned out: in the full panel of roughly 83,000, 20% have a hit.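 For each line, cells grew in 96-well plates with the test compound present at a single concentration for 48 hours.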 Values without a mark were called inactive. Active and inactive are the calls of the source.

Tested on: OVCAR-4 ovarian
Experiment: NCI-60 one-dose screen, 48 h (100 = growth as untreated, 0 = no growth, -100 = all killed)
Conditions: 10 µM unless noted
Description: Growth inhibition of the OVCAR-4 human tumor cell line is measured as a screen for anti-cancer activity. Cells are grown in 96 well plates and exposed to the test compound for 48 hours. Compounds are tested at a single concentration, which is 10^-5 M for most compounds. The reported endpoint is percent growth (GI% or GIPRCNT), where numbers from 0 - 100% represent growth inhibition, and numbers from -100% - 0 represent cell death. For example, a value of 40 represents 60% growth inhibition. A value of 0 means no net growth occurred over the course of the experiment. A value of -40 indicates 40% of cells at the beginning of the experiment died by the end of the experiment. A value of -100 means all cells are dead at the end of the experiment.
NCI-60 Human Tumor Cell Lines Screen was performed using the standard one-dose NCI protocol, which is described in more detail at https://dtp.cancer.gov/discovery_development/nci-60/default.htm.
Compounds with GIPRCNT values below 10 were considered active. Activity score was based on GIPRCNT using the following formula: […]
Score is 0 for GIPRCNT values of 100 or above, 50 for GIPRCNT values of 0, and 100 for GIPRCNT values of -100.

Structure (SMILES) | growth
Cc1nn(-c2ccccc2)c(Cl)c1/C=C/C(=O)c1ccc(F)cc1 | 93.1%
CC(=O)c1cc2c(N)c(C(=O)Nc3cccc4ccncc34)sc2nc1C | 110%
CC(C)(C)c1cc(C=O)cc(C(C)(C)C)c1O | 98.7%
CC[C@]12C=CCN3CC[C@@]4(c5cc(NC(=O)CCC(=O)O[C@H]6CC[C@H]7[C@@H]8CCC9=CC(=O)CC[C@@H]9[C@H]8CC[C@]67C)c(OC)cc5N(C)[C@H]4[C@@](O)(C(=O)OC)[C@@H]1OC(C)=O)[C@@H]32 | 67%
COc1ccc2c(c1)C(=O)CC(c1ccccc1OC)O2 (stereo not given) | 102%
O=C(CSc1nc2ccccc2[nH]1)NCc1ccccc1 | 97.6%
CCN(CC)CCn1c(=O)c2cc(OC)c(OC)cc2c2ccc3cc4c(cc3c21)OCO4 | 66.4%
N#C/C(=C\c1cccc(C#N)c1)c1ccccc1 | 98.8%
N#CC1=C(N)Oc2c(cnn2-c2ccc([N+](=O)[O-])cc2[N+](=O)[O-])C1c1ccccc1 (stereo not given) | 109%
CCCCCCNC(=O)Oc1ccc(/C(=C(\C)c2ccccc2)c2ccc(OCCCN(C)C)cc2)cc1 | 86.9%
CCCCOc1ccc(/C(C)=N/Nc2cc(C)nc3ccc(Br)cc23)cc1 | 101%
COc1ccc(-c2nc([C@@H](C)Sc3nc(N)cc(N)n3)c(C)s2)cc1OCCN1CCOCC1 | 106%
COc1ccc(C(=O)C2C(C#N)C(C#N)C3c4ccccc4C=CN23)cc1 (stereo not given) | 62.9%
CC(C)N1C(=O)S/C(=C2/SC(=O)N(C(C)C)C2=O)C1=O | 97.4%
CCC(CC)NCC(C)(C)O | 105%
O=C1c2cccc3c(-c4ccc5c(c4)ncn5C4CCCCC4)ccc(c23)C(=O)N1c1nc2ccccc2s1 | 79.1%
CC(=O)CCC(=O)OCc1cc(=O)c(O)co1 | 112%
C=C1C(=O)O[C@H]2[C@H]1CC/C(COC(=O)NCc1c[nH]c3ccc(Cl)cc13)=C\CC[C@@]1(C)O[C@@H]21 | -54.7% (active)
COc1cc2oc(-c3cccc(C(=O)Nc4ccc5c(c4)OCO5)c3)cc(=O)c2c(O)c1OC | 0.0679% (active)
COc1ccc(-c2[nH][nH]c(=O)c2-c2nc3ccccc3s2)cc1 | 109%

Structure (SMILES) | growth
COc1ccc(C(=O)c2cc(C)c(OC)c(C)c2)c(OC)c1NC(C)=O | 61.6%
NNC(=O)c1ccc(-n2nc(-c3ccccc3)c3ccccc32)cc1 | 23.9%
CNCCn1c(=O)c2cc(OC)c(OC)cc2c2ccc3cc4c(cc3c21)OCO4 | -10.9% (active)
CC(c1ccccc1)C(C(=O)c1ccccc1)c1ccccc1 (stereo not given) | 96%
Nc1n[nH]c2cccc(C#Cc3cccc(C(=O)Nc4cccc(C(F)(F)F)c4)c3)c12 | 66.2%
COc1cc(NC(=O)CSc2nc3ccc(C)cc3c(=O)n2Cc2ccccc2)cc(OC)c1OC | 23.9%
CCOC(=O)c1cc(C(=O)c2ccc(OC)cc2)n2ccc(/C=C/c3cc[n+](CC(=O)c4ccc(OC)cc4)cc3)cc12 | 16.1%
CN(C)CCn1c2ccc(Br)cc2c2nc3ccccc3nc21 | 44%
Cc1ccc(-c2[nH][nH]c(=O)c2-c2nc3ccccc3s2)cc1 | 105%
Cn1nc(CC#N)c2c(=N)n(N)cnc21 | 114%
COc1cc(CC(=O)n2ncc3ccc(N)cc32)cc(OC)c1OC | 88.4%
COc1ccc2c(c1)oc1c(C)c3c(c(C)c12)C(=O)N(CCN1CCOCC1)C3=O | 103%
O=C1Nc2cc(-c3ccc(NC(=O)C4CC4)cc3)ccc2/C1=C/c1ccc[nH]1 | 73.4%
COc1cc(-c2csc(NC(=O)c3cc(F)cc(C(F)(F)F)c3)n2)cc(OC)c1OC | 58.7%
N#CC(C(=O)/C(=N/NC(=O)c1ccccc1O)C(C#N)c1ccccc1)c1ccccc1 (stereo not given) | 58.8%
COc1ccc(C(=O)c2cc(C)c(OC)c(C)c2)c(OC)c1OC(=O)C(Cl)Cl | 46.7%
COc1cc2c(c(OC)c1OC)-c1ccc(NNC(=S)N(Cc3cccc(C[N+](Cc4cccc(CNC56CC7CC(CC(C7)C5)C6)c4)(Cc4cccc(CNC56CC7CC(CC(C7)C5)C6)c4)Cc4cccc(CN(C(=S)NNc5ccc6c(cc5=O)[C@@H](NC(C)=O)CCc5cc(OC)c(OC)c(OC)c5-6)C56CC7CC(CC(C7)C5)C6)c4)c3)C34CC5CC(CC(C5)C3)C4)c(=O)cc1[C@@H](NC(C)=O)CC2 (stereo not given in full) | 29.3%
CCOC(=O)c1cc(C(=O)c2ccc(Br)cc2)n2ccc(/C=C/c3cc[n+](CC(=O)c4ccc(OC)cc4)cc3)cc12 | 86.7%
CN(C)CC(O)c1ccc(/C=C/c2ccc(Cl)cc2)cc1 (stereo not given) | 25.2%
O=[N+]([O-])c1ccc(N=Nc2cc(S(=O)(=O)O)c3cccc(S(=O)(=O)O)c3c2O)cc1 | 114%
